Measurements as given in publication PMC7862700, “An all-to-all approach to the identification of sequence-specific readers for epigenetic DNA modifications on cytosine”.

Key:
Experiment in all cases: DAPPL (digital affinity profiling via proximity ligation, sequencing); 10 mM Tris-HCl pH 7.5, 50 mM NaCl, 1 mM DTT, 4% glycerol, room temperature, 30 min; GST-TFs on glutathione beads, 16-mer random dsDNA library, 0.1% formaldehyde crosslink after washing; high values mean tight binding
FEV = target: T1, FEV (Homo sapiens, UniProt Q99581 1-238); conditions: protein: recombinant; tags: N-terminal GST; dsDNA, one strand shown
T1 sequence: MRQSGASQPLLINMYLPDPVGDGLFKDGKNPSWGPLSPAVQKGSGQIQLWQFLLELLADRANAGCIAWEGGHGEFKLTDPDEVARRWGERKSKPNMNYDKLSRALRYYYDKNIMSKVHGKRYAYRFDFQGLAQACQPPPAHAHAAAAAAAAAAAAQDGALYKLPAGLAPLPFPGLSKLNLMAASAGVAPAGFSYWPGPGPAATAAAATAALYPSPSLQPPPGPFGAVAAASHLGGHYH
Procedure, shortened: (§1)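 Binding signal is given per hexamer as its read frequency for a factor divided by its frequency in the tag-only sample. GST-fused human transcription factors were expressed in yeast, captured on glutathione beads, barcoded with DNA and pooled with that sample, then incubated with 200 nmole of a 16-mer random double-stranded DNA library in Tris/NaCl/DTT/glycerol buffer for 30 min at room temperature. The pools were then washed, crosslinked, proximity-ligated, amplified by PCR and sequenced on an Illumina NextSeq500.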

ETV5 = ETV5 (Homo sapiens, UniProt P41161 1-510); conditions: protein: recombinant; tags: N-terminal GST; dsDNA, one strand shown
ETV5, sequence (P41161 whole entry): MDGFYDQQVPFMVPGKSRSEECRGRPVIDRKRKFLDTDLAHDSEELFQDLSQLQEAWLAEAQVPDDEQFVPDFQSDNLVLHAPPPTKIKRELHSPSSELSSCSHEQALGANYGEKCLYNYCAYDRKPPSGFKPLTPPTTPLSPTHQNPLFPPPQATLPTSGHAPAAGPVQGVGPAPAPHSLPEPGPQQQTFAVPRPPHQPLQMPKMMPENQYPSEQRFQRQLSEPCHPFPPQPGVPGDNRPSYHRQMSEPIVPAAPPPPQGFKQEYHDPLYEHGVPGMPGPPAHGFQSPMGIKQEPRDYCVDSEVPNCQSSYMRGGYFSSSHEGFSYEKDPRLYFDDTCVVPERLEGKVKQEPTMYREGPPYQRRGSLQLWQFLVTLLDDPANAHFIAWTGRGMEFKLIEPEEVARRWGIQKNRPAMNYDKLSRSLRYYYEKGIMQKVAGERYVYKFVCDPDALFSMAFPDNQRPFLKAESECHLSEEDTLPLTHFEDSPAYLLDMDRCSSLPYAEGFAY
Procedure, shortened: as §1

HSF1 = HSF1 (Homo sapiens, UniProt Q00613 1-529); conditions: protein: recombinant; tags: N-terminal GST; chain copies: 3; dsDNA, one strand shown
HSF1, sequence (Q00613 whole entry): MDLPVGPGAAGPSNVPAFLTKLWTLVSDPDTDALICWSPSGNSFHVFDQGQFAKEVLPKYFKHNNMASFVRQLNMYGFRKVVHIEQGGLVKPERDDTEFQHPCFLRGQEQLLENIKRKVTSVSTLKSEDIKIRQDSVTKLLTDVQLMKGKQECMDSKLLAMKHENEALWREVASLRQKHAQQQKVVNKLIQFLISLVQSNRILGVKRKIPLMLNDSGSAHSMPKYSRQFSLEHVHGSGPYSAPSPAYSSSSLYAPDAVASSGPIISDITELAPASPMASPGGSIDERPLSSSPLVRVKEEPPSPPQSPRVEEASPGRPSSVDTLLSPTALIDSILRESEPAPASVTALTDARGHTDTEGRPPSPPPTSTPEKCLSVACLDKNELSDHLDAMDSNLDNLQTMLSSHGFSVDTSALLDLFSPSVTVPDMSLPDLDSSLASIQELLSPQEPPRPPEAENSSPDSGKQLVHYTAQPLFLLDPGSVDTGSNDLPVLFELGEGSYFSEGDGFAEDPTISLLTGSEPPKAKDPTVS
Procedure, shortened: as §1

SPIC = target: T2, SPIC (Homo sapiens, UniProt Q8N5J4 1-248); conditions: protein: recombinant; tags: N-terminal GST; dsDNA, one strand shown
T2 sequence: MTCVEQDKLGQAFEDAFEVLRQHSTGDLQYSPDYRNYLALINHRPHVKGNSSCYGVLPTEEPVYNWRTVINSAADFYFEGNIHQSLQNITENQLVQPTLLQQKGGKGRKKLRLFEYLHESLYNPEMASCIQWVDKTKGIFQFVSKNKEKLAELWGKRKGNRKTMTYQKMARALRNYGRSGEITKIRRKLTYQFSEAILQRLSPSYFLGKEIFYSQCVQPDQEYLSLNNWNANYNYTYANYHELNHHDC
Procedure, shortened: as §1

ELF4 = ELF4 (Homo sapiens, UniProt Q99607 1-663); conditions: protein: recombinant; tags: N-terminal GST; dsDNA, one strand shown
ELF4, sequence (Q99607 whole entry): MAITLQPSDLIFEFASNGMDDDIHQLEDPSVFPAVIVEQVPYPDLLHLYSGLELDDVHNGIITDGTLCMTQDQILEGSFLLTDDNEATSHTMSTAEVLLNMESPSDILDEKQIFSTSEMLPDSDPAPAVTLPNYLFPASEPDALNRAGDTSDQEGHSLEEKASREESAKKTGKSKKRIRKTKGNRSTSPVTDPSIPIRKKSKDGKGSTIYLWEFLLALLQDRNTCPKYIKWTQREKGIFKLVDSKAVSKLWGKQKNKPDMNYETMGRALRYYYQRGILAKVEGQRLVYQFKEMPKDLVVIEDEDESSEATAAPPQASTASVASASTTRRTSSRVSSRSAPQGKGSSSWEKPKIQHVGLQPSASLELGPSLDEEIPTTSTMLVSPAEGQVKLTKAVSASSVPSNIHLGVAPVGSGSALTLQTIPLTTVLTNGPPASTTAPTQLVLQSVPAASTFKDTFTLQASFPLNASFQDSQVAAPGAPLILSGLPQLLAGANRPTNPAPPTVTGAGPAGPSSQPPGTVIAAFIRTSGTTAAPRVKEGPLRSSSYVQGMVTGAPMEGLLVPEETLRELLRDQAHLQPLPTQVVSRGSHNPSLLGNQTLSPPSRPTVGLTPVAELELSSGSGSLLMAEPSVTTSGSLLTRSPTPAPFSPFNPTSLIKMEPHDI
Procedure, shortened: as §1

ELK4 = target: T3, ELK4 (Homo sapiens, UniProt P28324-2 1-405); conditions: protein: recombinant; tags: N-terminal GST; dsDNA, one strand shown
T3 sequence: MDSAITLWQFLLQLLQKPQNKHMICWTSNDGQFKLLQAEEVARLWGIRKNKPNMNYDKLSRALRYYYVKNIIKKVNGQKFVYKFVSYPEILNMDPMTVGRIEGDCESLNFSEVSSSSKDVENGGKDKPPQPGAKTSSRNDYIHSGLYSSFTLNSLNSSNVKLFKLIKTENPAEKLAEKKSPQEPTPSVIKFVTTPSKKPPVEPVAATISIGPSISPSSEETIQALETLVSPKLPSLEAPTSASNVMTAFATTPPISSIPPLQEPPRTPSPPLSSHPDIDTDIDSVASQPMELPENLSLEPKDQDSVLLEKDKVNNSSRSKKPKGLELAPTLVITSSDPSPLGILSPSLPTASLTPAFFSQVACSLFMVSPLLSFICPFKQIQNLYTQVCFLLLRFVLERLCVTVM
Procedure, shortened: as §1

ETV2 = target: T4, ETV2 (Homo sapiens, UniProt O00321 1-342); conditions: protein: recombinant; tags: N-terminal GST; dsDNA, one strand shown
T4 sequence: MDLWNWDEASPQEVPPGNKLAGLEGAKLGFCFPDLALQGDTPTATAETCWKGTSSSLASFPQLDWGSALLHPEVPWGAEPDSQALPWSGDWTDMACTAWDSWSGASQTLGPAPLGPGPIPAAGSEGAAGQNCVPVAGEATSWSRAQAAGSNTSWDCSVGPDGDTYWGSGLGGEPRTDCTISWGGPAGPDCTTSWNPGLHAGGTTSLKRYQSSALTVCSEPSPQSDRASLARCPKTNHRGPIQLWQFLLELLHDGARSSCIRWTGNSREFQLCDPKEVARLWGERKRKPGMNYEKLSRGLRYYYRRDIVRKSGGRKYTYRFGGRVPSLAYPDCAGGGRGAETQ
Procedure, shortened: as §1

ELF3 = target: T5, ELF3 (Homo sapiens, UniProt P78545 1-371); conditions: protein: recombinant; tags: N-terminal GST; dsDNA, one strand shown
T5 sequence: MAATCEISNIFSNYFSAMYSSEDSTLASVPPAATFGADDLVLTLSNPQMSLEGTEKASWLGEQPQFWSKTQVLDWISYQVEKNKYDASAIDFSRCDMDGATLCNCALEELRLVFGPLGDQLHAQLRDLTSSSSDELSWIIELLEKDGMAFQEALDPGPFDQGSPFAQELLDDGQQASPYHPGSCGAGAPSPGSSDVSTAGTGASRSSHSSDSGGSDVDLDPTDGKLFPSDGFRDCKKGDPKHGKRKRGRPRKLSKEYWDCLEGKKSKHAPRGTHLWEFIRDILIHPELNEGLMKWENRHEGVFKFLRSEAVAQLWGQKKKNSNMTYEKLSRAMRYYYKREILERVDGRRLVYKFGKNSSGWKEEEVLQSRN
Procedure, shortened: as §1

CRX = CRX (Homo sapiens, UniProt O43186 1-299); conditions: protein: recombinant; tags: N-terminal GST; dsDNA, one strand shown
CRX, sequence (O43186 whole entry): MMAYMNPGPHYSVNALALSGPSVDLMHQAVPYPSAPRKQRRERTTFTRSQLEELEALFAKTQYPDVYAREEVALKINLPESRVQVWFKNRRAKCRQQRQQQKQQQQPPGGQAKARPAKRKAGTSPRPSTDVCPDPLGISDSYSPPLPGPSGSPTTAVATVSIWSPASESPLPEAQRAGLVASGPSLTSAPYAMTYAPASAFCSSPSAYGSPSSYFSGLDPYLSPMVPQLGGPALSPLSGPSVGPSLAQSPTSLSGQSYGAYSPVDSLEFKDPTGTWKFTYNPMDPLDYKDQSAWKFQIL
Procedure, shortened: as §1

ETV1 = ETV1 (Homo sapiens, UniProt P50549 1-477); conditions: protein: recombinant; tags: N-terminal GST; dsDNA, one strand shown
ETV1, sequence (P50549 whole entry): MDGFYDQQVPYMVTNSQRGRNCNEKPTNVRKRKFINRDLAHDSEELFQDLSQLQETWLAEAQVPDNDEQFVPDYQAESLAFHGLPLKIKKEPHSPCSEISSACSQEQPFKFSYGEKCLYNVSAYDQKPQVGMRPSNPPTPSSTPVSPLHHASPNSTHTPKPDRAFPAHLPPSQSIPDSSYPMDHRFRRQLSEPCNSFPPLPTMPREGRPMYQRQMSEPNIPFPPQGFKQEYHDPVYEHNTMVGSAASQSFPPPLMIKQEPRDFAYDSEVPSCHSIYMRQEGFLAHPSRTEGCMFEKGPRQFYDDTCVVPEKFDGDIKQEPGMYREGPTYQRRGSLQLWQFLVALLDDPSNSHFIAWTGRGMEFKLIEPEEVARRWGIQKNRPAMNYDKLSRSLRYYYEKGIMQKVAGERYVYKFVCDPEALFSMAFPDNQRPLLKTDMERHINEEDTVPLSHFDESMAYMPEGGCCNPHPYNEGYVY
Procedure, shortened: as §1

ERF = target: T6, ERF (Homo sapiens, UniProt P50548 1-548); conditions: protein: recombinant; tags: N-terminal GST; dsDNA, one strand shown
T6 sequence: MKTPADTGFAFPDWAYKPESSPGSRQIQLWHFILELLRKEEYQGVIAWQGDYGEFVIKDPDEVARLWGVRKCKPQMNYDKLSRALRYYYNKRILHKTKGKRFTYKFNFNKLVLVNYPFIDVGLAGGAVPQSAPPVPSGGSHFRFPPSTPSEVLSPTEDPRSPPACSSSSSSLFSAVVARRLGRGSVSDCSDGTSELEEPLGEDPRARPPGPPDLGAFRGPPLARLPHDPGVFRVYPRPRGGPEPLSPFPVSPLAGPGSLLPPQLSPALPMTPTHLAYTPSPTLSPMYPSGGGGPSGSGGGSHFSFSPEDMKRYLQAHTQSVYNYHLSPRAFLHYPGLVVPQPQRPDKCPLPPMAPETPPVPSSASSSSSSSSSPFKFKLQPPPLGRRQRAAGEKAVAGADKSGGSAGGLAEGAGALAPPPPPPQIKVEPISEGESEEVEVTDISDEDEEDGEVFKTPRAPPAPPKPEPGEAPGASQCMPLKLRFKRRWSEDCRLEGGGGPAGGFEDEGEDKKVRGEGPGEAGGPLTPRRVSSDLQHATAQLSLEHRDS
Procedure, shortened: as §1

ETV3L = target: T7, ETV3L (Homo sapiens, UniProt Q6ZN32 1-361); conditions: protein: recombinant; tags: N-terminal GST; dsDNA, one strand shown
T7 sequence: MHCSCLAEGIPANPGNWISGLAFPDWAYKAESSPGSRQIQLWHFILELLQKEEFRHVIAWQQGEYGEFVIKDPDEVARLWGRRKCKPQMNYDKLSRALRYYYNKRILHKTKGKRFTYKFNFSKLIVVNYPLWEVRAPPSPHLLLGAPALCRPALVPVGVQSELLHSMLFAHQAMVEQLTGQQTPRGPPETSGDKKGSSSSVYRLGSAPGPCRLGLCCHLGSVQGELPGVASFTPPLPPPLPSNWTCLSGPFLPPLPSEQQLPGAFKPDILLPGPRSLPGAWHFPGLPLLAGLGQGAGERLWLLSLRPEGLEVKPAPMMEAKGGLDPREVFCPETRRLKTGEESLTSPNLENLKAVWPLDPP
Procedure, shortened: as §1

ETS2 = target: T8, ETS2 (Homo sapiens, UniProt P15036 1-469); conditions: protein: recombinant; tags: N-terminal GST; dsDNA, one strand shown
T8 sequence: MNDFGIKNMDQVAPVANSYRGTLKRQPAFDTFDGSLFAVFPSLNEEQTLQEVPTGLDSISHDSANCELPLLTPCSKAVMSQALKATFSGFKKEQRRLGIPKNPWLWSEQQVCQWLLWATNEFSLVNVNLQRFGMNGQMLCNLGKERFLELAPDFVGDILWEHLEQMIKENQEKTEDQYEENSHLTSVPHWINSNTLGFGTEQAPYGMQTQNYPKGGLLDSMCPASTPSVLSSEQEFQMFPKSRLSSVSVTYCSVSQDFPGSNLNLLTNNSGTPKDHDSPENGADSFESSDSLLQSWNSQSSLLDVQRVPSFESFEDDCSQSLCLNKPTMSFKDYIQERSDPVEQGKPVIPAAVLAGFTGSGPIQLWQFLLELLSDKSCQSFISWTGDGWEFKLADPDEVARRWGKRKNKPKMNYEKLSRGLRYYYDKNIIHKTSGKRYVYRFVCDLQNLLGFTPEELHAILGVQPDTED
Procedure, shortened: as §1

SPDEF = target: T9, SPDEF (Homo sapiens, UniProt O95238 1-335); conditions: protein: recombinant; tags: N-terminal GST; dsDNA, one strand shown
T9 sequence: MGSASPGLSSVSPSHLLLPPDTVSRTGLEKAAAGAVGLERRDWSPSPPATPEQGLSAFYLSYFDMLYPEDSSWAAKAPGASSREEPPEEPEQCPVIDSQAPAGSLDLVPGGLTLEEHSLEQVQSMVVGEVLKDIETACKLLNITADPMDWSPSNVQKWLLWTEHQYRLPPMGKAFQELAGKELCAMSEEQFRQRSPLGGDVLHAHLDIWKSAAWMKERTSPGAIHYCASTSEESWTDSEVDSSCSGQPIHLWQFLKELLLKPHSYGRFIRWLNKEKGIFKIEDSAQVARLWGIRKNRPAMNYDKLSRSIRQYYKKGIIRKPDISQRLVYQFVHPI
Procedure, shortened: as §1

ETV7 = target: T10, ETV7 (Homo sapiens, UniProt Q9Y603 1-341); conditions: protein: recombinant; tags: N-terminal GST; dsDNA, one strand shown
T10 sequence: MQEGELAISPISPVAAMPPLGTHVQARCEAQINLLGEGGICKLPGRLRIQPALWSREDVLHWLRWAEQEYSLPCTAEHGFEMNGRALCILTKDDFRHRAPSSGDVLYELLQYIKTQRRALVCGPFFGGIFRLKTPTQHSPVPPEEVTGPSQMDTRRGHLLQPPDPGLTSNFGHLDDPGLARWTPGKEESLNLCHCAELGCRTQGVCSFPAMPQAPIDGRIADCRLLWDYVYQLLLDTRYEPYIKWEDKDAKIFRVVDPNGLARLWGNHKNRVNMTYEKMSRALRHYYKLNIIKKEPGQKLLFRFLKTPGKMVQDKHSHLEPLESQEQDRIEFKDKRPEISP
Procedure, shortened: as §1

ELF5 = target: T11, ELF5 (Homo sapiens, UniProt Q9UKW6-2 1-255); conditions: protein: recombinant; tags: N-terminal GST; dsDNA, one strand shown
T11 sequence: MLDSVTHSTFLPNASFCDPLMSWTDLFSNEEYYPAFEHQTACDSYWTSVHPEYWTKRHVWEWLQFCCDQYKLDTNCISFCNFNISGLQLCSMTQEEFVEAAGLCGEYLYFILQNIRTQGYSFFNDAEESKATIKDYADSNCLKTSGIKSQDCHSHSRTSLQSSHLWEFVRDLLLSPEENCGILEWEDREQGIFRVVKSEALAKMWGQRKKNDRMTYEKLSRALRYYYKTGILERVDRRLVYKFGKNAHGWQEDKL
Procedure, shortened: as §1

ETV3 = target: T12, ETV3 (Homo sapiens, UniProt P41162-2 1-143); conditions: protein: recombinant; tags: N-terminal GST; dsDNA, one strand shown
T12 sequence: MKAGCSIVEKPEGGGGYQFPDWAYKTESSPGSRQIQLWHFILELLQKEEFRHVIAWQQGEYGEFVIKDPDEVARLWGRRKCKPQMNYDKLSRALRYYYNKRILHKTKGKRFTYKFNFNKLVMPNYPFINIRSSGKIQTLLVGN
Procedure, shortened: as §1

ETV6 = ETV6 (Homo sapiens, UniProt P41212 1-452); conditions: protein: recombinant; tags: N-terminal GST; dsDNA, one strand shown
ETV6, sequence (P41212 whole entry): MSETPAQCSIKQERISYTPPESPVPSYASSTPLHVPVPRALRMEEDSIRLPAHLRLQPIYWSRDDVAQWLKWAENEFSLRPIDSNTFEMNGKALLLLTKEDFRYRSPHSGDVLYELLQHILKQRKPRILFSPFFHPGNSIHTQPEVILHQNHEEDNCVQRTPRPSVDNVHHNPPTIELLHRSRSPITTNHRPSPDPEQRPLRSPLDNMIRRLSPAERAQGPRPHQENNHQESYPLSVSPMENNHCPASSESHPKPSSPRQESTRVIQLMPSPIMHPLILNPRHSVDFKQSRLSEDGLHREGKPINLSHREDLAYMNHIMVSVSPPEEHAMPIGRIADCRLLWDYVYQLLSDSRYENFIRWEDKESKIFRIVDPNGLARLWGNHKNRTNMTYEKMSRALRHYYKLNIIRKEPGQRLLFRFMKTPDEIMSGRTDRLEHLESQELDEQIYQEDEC
Procedure, shortened: as §1

With CATATA as the sequence, how does the binding signal (FEV) read?
The binding signal was 1.08 fold enrichment (6-mer frequency, TF over GST control).

What about the binding signal (ETV5) of the same sequence?
The binding signal was 1.09 fold enrichment (6-mer frequency, TF over GST control).

What about the binding signal (HSF1) of the same sequence?
Its binding signal is 1.03 fold enrichment (6-mer frequency, TF over GST control).

What about the binding signal (SPIC) of the same sequence?
The binding signal was 1.14 fold enrichment (6-mer frequency, TF over GST control).

And the binding signal (ELF4)?
The binding signal was 1.11 fold enrichment (6-mer frequency, TF over GST control).

What about the binding signal (ELK4) of the same sequence?
Its binding signal is 1.07 fold enrichment (6-mer frequency, TF over GST control).

What about the binding signal (ETV2) of the same sequence?
Its binding signal is 1.17 fold enrichment (6-mer frequency, TF over GST control).

What about the binding signal (ELF3) of the same sequence?
Its binding signal is 1.07 fold enrichment (6-mer frequency, TF over GST control).

And the binding signal (CRX)?
The binding signal was 1.09 fold enrichment (6-mer frequency, TF over GST control).

And the binding signal (ETV1)?
Its binding signal is 1.06 fold enrichment (6-mer frequency, TF over GST control).

And the binding signal (ERF)?
The binding signal was 1.04 fold enrichment (6-mer frequency, TF over GST control).

What about the binding signal (ETV3L) of the same sequence?
The binding signal was 1.09 fold enrichment (6-mer frequency, TF over GST control).

And the binding signal (ETS2)?
The binding signal was 1.08 fold enrichment (6-mer frequency, TF over GST control).

What about the binding signal (SPDEF) of the same sequence?
Its binding signal is 1.02 fold enrichment (6-mer frequency, TF over GST control).

What about the binding signal (ETV7) of the same sequence?
The binding signal was 1.1 fold enrichment (6-mer frequency, TF over GST control).

And the binding signal (ELF5)?
The binding signal was 1.01 fold enrichment (6-mer frequency, TF over GST control).

And the binding signal (ETV3)?
Its binding signal is 1.09 fold enrichment (6-mer frequency, TF over GST control).

What about the binding signal (ETV6) of the same sequence?
The binding signal was 1.12 fold enrichment (6-mer frequency, TF over GST control).
